Data as given in article PMC5540273 (PLoS ONE, 2017).

How the values were obtained:
Conditions in all cases: concentration: 1 μM, replicates: in singlicate; n = 1
[1] = test system: T1, ERK5
T1 construct: gene MAPK7

[2] = test system: T2, ERK8
T2 construct: gene MAPK15

[3] = test system: ERN1
[4] = test system: T3, FAK
T3 construct: gene PTK2

[5] = test system: FER
[6] = test system: FES
[7] = test system: FGFR1
[8] = test system: FGFR2
[9] = test system: FGFR3
[10] = test system: FGFR4
[11] = test system: FGR
[12] = test system: FLT1
[13] = test system: FLT3-autoinhibited
[14] = test system: FLT3
[15] = test system: FLT4
[16] = test system: FRK
[17] = test system: FYN
[18] = test system: GAK
[19] = test system: T4, GCN2(Kin.Dom.2,S808G)
T4 construct: gene EIF2AK4

[20] = test system: GRK1
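Note: KINOMEscan kinase panel screen.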

## O=C(Nc1n[nH]c2cc(-c3ccccc3F)ccc12)C1CC1 [SB-733371]
[1]
  %Inh: 16%
[2]
  %Inh: 43%
[3]
  %Inh: 0%
[4]
  %Inh: 0%
[5]
  %Inh: 0%
[6]
  %Inh: 1%
[7]
  %Inh: 1%
[8]
  %Inh: 0%
[9]
  %Inh: 0%
[10]
  %Inh: 0%
[11]
  %Inh: 14%
[12]
  %Inh: 29%
[13]
  %Inh: 0%
[14]
  %Inh: 38%
[15]
  %Inh: 0%
[16]
  %Inh: 0%
[17]
  %Inh: 0%
[18]
  %Inh: 0%
[19]
  %Inh: 0%
[20]
  %Inh: 12%

## Nc1n[nH]c2ncc(-c3ccccc3)cc12 [SB-517081]
[1]
  %Inh: 0%
[2]
  %Inh: 0%
[3]
  %Inh: 9%
[4]
  %Inh: 0%
[5]
  %Inh: 0%
[6]
  %Inh: 0%
[7]
  %Inh: 0%
[8]
  %Inh: 0%
[9]
  %Inh: 2%
[10]
  %Inh: 18%
[11]
  %Inh: 28%
[12]
  %Inh: 7%
[13]
  %Inh: 49%
[14]
  %Inh: 72%
[15]
  %Inh: 0%
[16]
  %Inh: 15%
[17]
  %Inh: 26%
[18]
  %Inh: 70%
[19]
  %Inh: 52%
[20]
  %Inh: 0%

## Cl.NS(=O)(=O)c1cccc(Nc2cc(-c3ccc(F)cc3)n[nH]2)c1 [GW824645]
[1]
  %Inh: 0%
[2]
  %Inh: 3%
[3]
  %Inh: 21%
[4]
  %Inh: 0%
[5]
  %Inh: 41%
[6]
  %Inh: 0%
[7]
  %Inh: 0%
[8]
  %Inh: 0%
[9]
  %Inh: 0%
[10]
  %Inh: 0%
[11]
  %Inh: 0%
[12]
  %Inh: 0%
[13]
  %Inh: 77%
[14]
  %Inh: 88%
[15]
  %Inh: 0%
[16]
  %Inh: 0%
[17]
  %Inh: 0%
[18]
  %Inh: 0%
[19]
  %Inh: 0%
[20]
  %Inh: 23%

## COc1cc2ncn(-c3cc(OCc4ccncc4)c(C(N)=O)s3)c2cc1OC [GSK336313]
[1]
  %Inh: 0%
[2]
  %Inh: 0%
[3]
  %Inh: 23%
[4]
  %Inh: 0%
[5]
  %Inh: 24%
[6]
  %Inh: 0%
[7]
  %Inh: 0%
[8]
  %Inh: 0%
[9]
  %Inh: 7%
[10]
  %Inh: 2%
[11]
  %Inh: 28%
[12]
  %Inh: 19%
[13]
  %Inh: 0%
[14]
  %Inh: 0%
[15]
  %Inh: 17%
[16]
  %Inh: 0%
[17]
  %Inh: 35%
[18]
  %Inh: 17%
[19]
  %Inh: 0%
[20]
  %Inh: 0%

## Nc1ncnc2c1ncn2-c1cccc(F)c1 [SKF-97560]
[1]
  %Inh: 3%
[2]
  %Inh: 0%
[3]
  %Inh: 27%
[4]
  %Inh: 1%
[5]
  %Inh: 14%
[6]
  %Inh: 0%
[7]
  %Inh: 0%
[8]
  %Inh: 12%
[9]
  %Inh: 1%
[10]
  %Inh: 90.7%
[11]
  %Inh: 0%
[12]
  %Inh: 22%
[13]
  %Inh: 35%
[14]
  %Inh: 47%
[15]
  %Inh: 19%
[16]
  %Inh: 0%
[17]
  %Inh: 0%
[18]
  %Inh: 1%
[19]
  %Inh: 0%
[20]
  %Inh: 10%

## O=C(Nc1n[nH]c2nc(-c3ccccc3)c(Br)cc12)C1CC1 [SB-708998]
[1]
  %Inh: 100%
[2]
  %Inh: 15%
[3]
  %Inh: 0%
[4]
  %Inh: 0%
[5]
  %Inh: 7%
[6]
  %Inh: 0%
[7]
  %Inh: 14%
[8]
  %Inh: 0%
[9]
  %Inh: 13%
[10]
  %Inh: 5%
[11]
  %Inh: 8%
[12]
  %Inh: 25%
[13]
  %Inh: 8%
[14]
  %Inh: 1%
[15]
  %Inh: 26%
[16]
  %Inh: 0%
[17]
  %Inh: 26%
[18]
  %Inh: 11%
[19]
  %Inh: 0%
[20]
  %Inh: 0%

## Cl.c1ccc(Cn2cnc3cc(Nc4ncnc5ccccc45)ccc32)cc1 [GW272142]
[1]
  %Inh: 1%
[2]
  %Inh: 0%
[3]
  %Inh: 1%
[4]
  %Inh: 0%
[5]
  %Inh: 21%
[6]
  %Inh: 0%
[7]
  %Inh: 0%
[8]
  %Inh: 0%
[9]
  %Inh: 14%
[10]
  %Inh: 3%
[11]
  %Inh: 23%
[12]
  %Inh: 16%
[13]
  %Inh: 0%
[14]
  %Inh: 0%
[15]
  %Inh: 3%
[16]
  %Inh: 0%
[17]
  %Inh: 10%
[18]
  %Inh: 0%
[19]
  %Inh: 0%
[20]
  %Inh: 0%

## COc1cc2ncn(-c3cc(OCCCc4ccccc4)c(C(N)=O)s3)c2cc1OC [GSK205189]
[1]
  %Inh: 0%
[2]
  %Inh: 3%
[3]
  %Inh: 0%
[4]
  %Inh: 0%
[5]
  %Inh: 10%
[6]
  %Inh: 0%
[7]
  %Inh: 0%
[8]
  %Inh: 9%
[9]
  %Inh: 16%
[10]
  %Inh: 0%
[11]
  %Inh: 21%
[12]
  %Inh: 23%
[13]
  %Inh: 0%
[14]
  %Inh: 5%
[15]
  %Inh: 0%
[16]
  %Inh: 0%
[17]
  %Inh: 24%
[18]
  %Inh: 66%
[19]
  %Inh: 0%
[20]
  %Inh: 5%

## C[C@@H]1CC[C@H](C(=O)NC2CCCCC2)CN1c1cc(-c2ccc3c(N)n[nH]c3c2)nc(N)n1 [GSK2291363]
[1]
  %Inh: 0%
[2]
  %Inh: 1%
[3]
  %Inh: 17%
[4]
  %Inh: 0%
[5]
  %Inh: 41%
[6]
  %Inh: 0%
[7]
  %Inh: 4%
[8]
  %Inh: 8%
[9]
  %Inh: 17%
[10]
  %Inh: 12%
[11]
  %Inh: 27%
[12]
  %Inh: 35%
[13]
  %Inh: 9%
[14]
  %Inh: 9%
[15]
  %Inh: 14%
[16]
  %Inh: 19%
[17]
  %Inh: 21%
[18]
  %Inh: 17%
[19]
  %Inh: 0%
[20]
  %Inh: 0%
